Test results published in PubChem BioAssay (NCI).
“And” between values parts separate entries of the source, which are not always exact repeats. Equal entries are not always repeated. About 79,000 compounds went through this panel and 15% of them were active in at least one assay; those are over-represented in the sample as a whole. Where a structure was tested more than once in an assay, its records may differ in their call. The source made the active and inactive calls. Rule as the data show it: active = growth inhibition above about 70%; inactive = the rest.

Columns and labels:
[1] = NCI Yeast Anticancer Drug Screen. Data for the rad50 strain (AID 155);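 also: 0% = growth of vehicle-only cultures of the same strain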; settings: S. cerevisiae rad50 strain growth inhibition, stronger effect = higher value
Summary of the method: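 DNA repair mutant yeast, compound exposure, growth read-out; inhibition is taken relative to vehicle.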

[2] = NCI Yeast Anticancer Drug Screen. Data for the mec2-1 strain (AID 157); settings: S. cerevisiae mec2-1 strain, stronger effect = higher value
Summary of the method: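 Strain: mec2-1 (DNA repair/cell cycle alteration). Compound exposure, then growth measured; inhibition expressed relative to vehicle.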

[3] = NCI Yeast Anticancer Drug Screen. Data for the sgs1 mgt1 strain (AID 161);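 also: 0% = growth of cultures given vehicle only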; settings: S. cerevisiae sgs1 mgt1 strain, stronger effect = higher value
Summary of the method: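 Read-out: growth inhibition vs vehicle controls. Cells: mutant yeast strain deficient in DNA damage repair.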

[4] = NCI Yeast Anticancer Drug Screen. Data for the cln2 rad14 strain (AID 165);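 also: 0% = growth equal to vehicle treated cultures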; settings: S. cerevisiae cln2 rad14 strain, stronger effect = higher value
Summary of the method: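 Compounds are applied to the cln2 rad14 yeast strain, and growth is then compared with that of vehicle-treated cultures to give inhibition.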

[5] = NCI Yeast Anticancer Drug Screen. Data for the bub3 strain (AID 167); settings: S. cerevisiae bub3 mutant strain, stronger effect = higher value
Summary of the method: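 In this screen, a yeast mutant lacking normal mitotic checkpoint function is challenged with compound. Relative growth versus vehicle gives the inhibition value.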

[6] = NCI Yeast Anticancer Drug Screen. Data for the mlh1 rad18 strain (AID 175); settings: S. cerevisiae mlh1 rad18 strain growth inhibition, stronger effect = higher value
Summary of the method: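 Read-out is yeast growth inhibition, calculated against vehicle-only controls. The compound was applied to a strain engineered with DNA damage repair alterations.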

[7] = at 5.0 µM (retest, dose inferred, filed as 0.5)
[8] = at 50.0 µM (retest, dose inferred, filed as 5.0)

## C=C1CC2(CC(c3ccccc3OC)OC(c3ccccc3OC)C2)OC1=O (stereo unspecified)
[1]; [7]
  growth inhibition: 34% (inactive)
[1]; [8]
  growth inhibition: 58% (inactive)
[1]; at 50.0 µM
  growth inhibition: 61.1% (inactive)
[2]; [7]
  growth inhibition: 15% (inactive)
[2]; [8]
  growth inhibition: 10% (inactive)
[2]; at 50.0 µM
  growth inhibition: 74.7% (active)
[3]; [7]
  growth inhibition: 26% (inactive)
[3]; [8]
  growth inhibition: 70% (active)
[3]; at 50.0 µM
  growth inhibition: 54.2% (inactive)
[4]; [7]
  growth inhibition: 23% (inactive)
[4]; [8]
  growth inhibition: 79% (active)
[4]; at 50.0 µM
  growth inhibition: 71.8% (active)
[5]; [7]
  growth inhibition: 21% (inactive)
[5]; [8]
  growth inhibition: 14% (inactive)
[5]; at 50.0 µM
  growth inhibition: 60.5% (inactive)
[6]; [7]
  growth inhibition: 40% (inactive)
[6]; [8]
  growth inhibition: 88% (active)

## N#CC(=C1C=CC(=NOC(=O)Nc2cccc3ccccc23)C=C1)c1ccccc1
[1]; [7]
  growth inhibition: 44% (inactive)
[1]; [8]
  growth inhibition: 99% (active)
[1]; at 50.0 µM
  growth inhibition: 97.8% (active)
[2]; [7]
  growth inhibition: 35% (inactive)
[2]; [8]
  growth inhibition: 99% (active)
[2]; at 50.0 µM
  growth inhibition: 97.7% (active)
[3]; [7]
  growth inhibition: 51% (inactive)
[3]; [8]
  growth inhibition: 100% (active)
[3]; at 50.0 µM
  growth inhibition: 98.5% (active)
[4]; [7]
  growth inhibition: 10% (inactive)
[4]; [8]
  growth inhibition: 99% (active)
[4]; at 50.0 µM
  growth inhibition: 97.7% (active)
[5]; [7]
  growth inhibition: 62% (inactive)
[5]; [8]
  growth inhibition: 99% (active)
[5]; at 50.0 µM
  growth inhibition: 98.3% (active)
[6]; [7]
  growth inhibition: 30% (inactive)
[6]; [8]
  growth inhibition: 99% (active)
[6]; at 50.0 µM
  growth inhibition: 97.5% (active)

## Cc1ccc2c(c1)C1(C)OC(C=CC1=O)O2 (stereo unspecified)
[1]; [7]
  growth inhibition: 88% (active)
[1]; [8]
  growth inhibition: 100% (active)
[1]; at 50.0 µM
  growth inhibition: 88.2% (active)
[2]; [7]
  growth inhibition: 97% (active)
[2]; [8]
  growth inhibition: 99% (active)
[2]; at 50.0 µM
  growth inhibition: 91% (active)
[3]; [7]
  growth inhibition: 91% (active)
[3]; [8]
  growth inhibition: 100% (active)
[3]; at 50.0 µM
  growth inhibition: 91% (active)
[4]; [7]
  growth inhibition: 82% (active)
[4]; [8]
  growth inhibition: 99% (active)
[4]; at 50.0 µM
  growth inhibition: 90.5% (active)
[5]; [7]
  growth inhibition: 97% (active)
[5]; [8]
  growth inhibition: 100% (active)
[5]; at 50.0 µM
  growth inhibition: 87.8% (active)
[6]; [7]
  growth inhibition: 94% (active)
[6]; [8]
  growth inhibition: 99% (active)

## COc1ccc2nc(C)cc(NCCCCCCCCCNc3cc(C)nc4ccc(OC)cc34)c2c1
[1]; [7]
  growth inhibition: -17% (inactive)
[1]; [8]
  growth inhibition: 94% (active)
[1]; at 50.0 µM
  growth inhibition: 83.4% (active)
[2]; [7]
  growth inhibition: -30% (inactive)
[2]; [8]
  growth inhibition: 94% (active)
[2]; at 50.0 µM
  growth inhibition: 87.9% (active)
[3]; [7]
  growth inhibition: -2% (inactive)
[3]; [8]
  growth inhibition: 96% (active)
[3]; at 50.0 µM
  growth inhibition: 80.8% (active)
[4]; [7]
  growth inhibition: -11% (inactive)
[4]; [8]
  growth inhibition: 75% (active)
[4]; at 50.0 µM
  growth inhibition: 71% (active)
[5]; [7]
  growth inhibition: -40% (inactive)
[5]; [8]
  growth inhibition: 88% (active)
[5]; at 50.0 µM
  growth inhibition: 78.5% (active)
[6]; [7]
  growth inhibition: -21% (inactive)
[6]; [8]
  growth inhibition: 93% (active)

## COc1cccc2c1C(=O)c1c(O)c3c(c(O)c1C2=O)C[C@@](O)(C(C)=O)C[C@@H]3OC1CC(N(C)C)C(O)C(C)O1 (stereo partly specified)
[1]; [7]
  growth inhibition: 98% (active)
[1]; [8]
  growth inhibition: 98% (active)
[1]; at 50.0 µM
  growth inhibition: 86.5% (active)
[2]; [7]
  growth inhibition: 98% (active)
[2]; [8]
  growth inhibition: 98% (active)
[2]; at 50.0 µM
  growth inhibition: 90.3% (active)
[3]; [7]
  growth inhibition: 99% (active)
[3]; [8]
  growth inhibition: 99% (active)
[3]; at 50.0 µM
  growth inhibition: 90.8% (active)
[4]; [7]
  growth inhibition: 96% (active)
[4]; [8]
  growth inhibition: 97% (active)
[4]; at 50.0 µM
  growth inhibition: 90.2% (active)
[5]; [7]
  growth inhibition: 99% (active)
[5]; [8]
  growth inhibition: 99% (active)
[5]; at 50.0 µM
  growth inhibition: 88% (active)
[6]; [7]
  growth inhibition: 97% (active)
[6]; [8]
  growth inhibition: 97% (active)

## COc1cccc2c1C(=O)c1c(O)c3c(c(O)c1C2=O)C[C@@](O)(C(C)=O)C[C@@H]3OC1CC(O)C(O)C(C)O1 (stereo partly specified)
[1]; [7]
  growth inhibition: 45% (inactive)
[1]; [8]
  growth inhibition: 95% (active)
[1]; at 50.0 µM
  growth inhibition: 84.7% (active)
[2]; [7]
  growth inhibition: 21% (inactive)
[2]; [8]
  growth inhibition: 94% (active)
[2]; at 50.0 µM
  growth inhibition: 88.3% (active)
[3]; [7]
  growth inhibition: 25% (inactive)
[3]; [8]
  growth inhibition: 94% (active)
[3]; at 50.0 µM
  growth inhibition: 85.2% (active)
[4]; [7]
  growth inhibition: 46% (inactive)
[4]; [8]
  growth inhibition: 90% (active)
[4]; at 50.0 µM
  growth inhibition: 83.3% (active)
[5]; [7]
  growth inhibition: 34% (inactive)
[5]; [8]
  growth inhibition: 96% (active)
[5]; at 50.0 µM
  growth inhibition: 85.3% (active)
[6]; [7]
  growth inhibition: 40% (inactive)
[6]; [8]
  growth inhibition: 93% (active)

## O=C(O)c1ccc2c(c1)Cc1cc([N+](=O)[O-])ccc1-2
[1]; [7]
  growth inhibition: -3% (inactive)
[1]; [8]
  growth inhibition: 88% (active)
[1]; at 50.0 µM
  growth inhibition: 70.1% (active)
[2]; [7]
  growth inhibition: -7% (inactive)
[2]; [8]
  growth inhibition: 72% (active)
[2]; at 50.0 µM
  growth inhibition: 13.4% (inactive)
[3]; [7]
  growth inhibition: 7% (inactive)
[3]; [8]
  growth inhibition: 85% (active)
[3]; at 50.0 µM
  growth inhibition: 64% (inactive)
[4]; [7]
  growth inhibition: -92% (inactive)
[4]; [8]
  growth inhibition: 83% (active)
[4]; at 50.0 µM
  growth inhibition: 34.6% (inactive)
[5]; [7]
  growth inhibition: -10% (inactive)
[5]; [8]
  growth inhibition: 0% (inactive)
[5]; at 50.0 µM
  growth inhibition: 14% (inactive)
[6]; [7]
  growth inhibition: 4% (inactive)
[6]; [8]
  growth inhibition: 82% (active)
[6]; at 50.0 µM
  growth inhibition: 73% (active)

## CCN(CC)Cc1cc2c(cc1O)CC[C@@H]1[C@@H]2CC[C@]2(C)C(=O)CC[C@@H]12
[1]; [7]
  growth inhibition: 39% (inactive)
[1]; [8]
  growth inhibition: 80% (active)
[1]; at 50.0 µM
  growth inhibition: 83.6% (active) and 25.6% (inactive)
[2]; [7]
  growth inhibition: -5% (inactive)
[2]; [8]
  growth inhibition: 60% (inactive)
[2]; at 50.0 µM
  growth inhibition: 55.8% (inactive) and 15.2% (inactive)
[3]; [7]
  growth inhibition: 16% (inactive)
[3]; [8]
  growth inhibition: 47% (inactive)
[3]; at 50.0 µM
  growth inhibition: 78.5% (active) and 22.2% (inactive)
[4]; [7]
  growth inhibition: -2% (inactive)
[4]; [8]
  growth inhibition: 11% (inactive)
[4]; at 50.0 µM
  growth inhibition: 72.5% (active) and -21.2% (inactive)
[5]; [7]
  growth inhibition: 15% (inactive)
[5]; [8]
  growth inhibition: 67% (inactive)
[5]; at 50.0 µM
  growth inhibition: 54% (inactive) and 56% (inactive)
[6]; [7]
  growth inhibition: 38% (inactive)
[6]; [8]
  growth inhibition: 81% (active)
[6]; at 50.0 µM
  growth inhibition: 71.3% (active) and 20.9% (inactive)

## CN(C)CCNc1ccc(CO)c2oc3ccc(O)cc3c(=O)c12
[1]; [7]
  growth inhibition: 17% (inactive)
[1]; [8]
  growth inhibition: 41% (inactive)
[1]; at 50.0 µM
  growth inhibition: 26.5% (inactive)
[2]; [7]
  growth inhibition: 13% (inactive)
[2]; [8]
  growth inhibition: 41% (inactive)
[2]; at 50.0 µM
  growth inhibition: 59.9% (inactive)
[3]; [7]
  growth inhibition: 13% (inactive)
[3]; [8]
  growth inhibition: 36% (inactive)
[3]; at 50.0 µM
  growth inhibition: 9.95% (inactive)
[4]; [7]
  growth inhibition: 22% (inactive)
[4]; [8]
  growth inhibition: 28% (inactive)
[4]; at 50.0 µM
  growth inhibition: -14.1% (inactive)
[5]; [7]
  growth inhibition: 15% (inactive)
[5]; [8]
  growth inhibition: 66% (inactive)
[5]; at 50.0 µM
  growth inhibition: 49% (inactive)
[6]; [7]
  growth inhibition: 21% (inactive)
[6]; [8]
  growth inhibition: 63% (inactive)
